Results: PubChem BioAssay AID1026 (Columbia University Molecular Screening Center, 2008)
Unmarked numbers belong to inactive results. No rule for the calls is given here.

target: Bifunctional epoxide hydrolase 2 (Homo sapiens) (UniProt P34913); assay: sEH inhibitor concentration-response potency, dose response, biochemical, human sEH, fluorescence, Infinite200 (AID 1026); conditions: recombinant human sEH, fluorogenic substrate, at 0.2 µM, active compounds read high
Sequence (P34913 whole entry, looked up): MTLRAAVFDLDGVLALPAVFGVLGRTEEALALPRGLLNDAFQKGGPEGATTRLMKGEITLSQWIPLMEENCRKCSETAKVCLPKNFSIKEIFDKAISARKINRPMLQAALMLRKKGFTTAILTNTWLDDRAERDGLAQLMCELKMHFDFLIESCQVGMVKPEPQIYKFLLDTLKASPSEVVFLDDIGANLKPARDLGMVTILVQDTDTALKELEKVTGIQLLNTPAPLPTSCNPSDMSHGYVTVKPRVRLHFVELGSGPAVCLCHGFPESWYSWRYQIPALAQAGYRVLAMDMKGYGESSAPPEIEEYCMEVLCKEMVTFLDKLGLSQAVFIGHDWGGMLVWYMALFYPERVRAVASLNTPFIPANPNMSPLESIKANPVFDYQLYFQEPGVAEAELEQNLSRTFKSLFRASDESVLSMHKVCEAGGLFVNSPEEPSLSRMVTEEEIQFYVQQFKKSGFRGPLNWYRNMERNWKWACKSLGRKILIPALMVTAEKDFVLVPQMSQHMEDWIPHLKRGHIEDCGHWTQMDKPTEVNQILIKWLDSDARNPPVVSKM

First: CCOc1ccc(NC(=O)N2CCC(c3ccc(C)cc3)C2)cc1 (centres undefined)
Second: COc1ccc(NC(=O)N2CCCC(c3nc(-c4ccc(C(C)C)cc4)no3)C2)cc1 (centres undefined)
The inhibition of the first is lower: 50.5% for the first, 64.5% for the second.

Going from `O=C(NCc1ccccc1Cl)c1ccc(Cn2cc(C(F)(F)F)ccc2=O)cc1` to `C/C(=N\NC(=O)c1cccc(S(=O)(=O)Nc2ccccc2Cl)c1)c1ccc(-n2ccnc2)cc1`, the inhibition rises from 52.6% to 56%.

First: O=C(CCSc1ccc(Cl)cc1)NC12CC3CC(CC(C3)C1)C2
Second: O=C(Nc1ccc2c(c1)OCCO2)NC12CC3CC(CC(C3)C1)C2
The inhibition of the first is lower: 46.4% for the first, 72.8% for the second.

Compared with `CCn1c(C(=O)N2CCCC(C(=O)NCCCc3ccccc3)C2)cc2sccc21` (centres undefined), `O=C(NCCc1ccccc1)NC1CCCCC1` is lower in inhibition: 65.6% for the first, 44.6% for the second.

First: CCc1c(C)nc2ncnn2c1N1CCC(C(=O)Nc2ccc(C)cc2)CC1
Second: Cc1ccccc1-c1nc(CN2CCC(C(=O)NCCC3=CCCCC3)CC2)c(C)o1
The inhibition of the first is lower: 44.3% for the first, 55.6% for the second.

Compared with `COc1ccc(CNC(=O)C2CCC(CNS(=O)(=O)c3cccc4nsnc34)CC2)cc1` (centres undefined), `O=C(NCc1cccs1)C1CCC(CNS(=O)(=O)c2ccc(Br)s2)CC1` (centres undefined) is lower in inhibition: 74.4% for the first, 62.3% for the second.

Going from `CC(C)c1ccc(NC(=O)NC2CCN(CC(=O)Nc3cccc4ccccc34)CC2)cc1` to `O=C(Nc1ccccc1)Nc1ccc(S(=O)(=O)N2CCCCC2)cc1`, the inhibition rises from 62.2% to 72.3%.

First: Cc1nc2cc(NC(=O)NCCC3=CCCCC3)ccc2o1
Second: Cc1oc(-c2ccccc2F)nc1CN1CCC(C(=O)NCCC2=CCCCC2)CC1
The inhibition of the first is lower: 45% for the first, 56.5% for the second.

Compared with `CCOC(=O)CSc1nc2ccccc2c(=O)n1CC1CCC(C(=O)NCc2ccco2)CC1` (centres undefined), `O=C(COC(=O)c1ccc(S(=O)(=O)NCc2ccco2)cc1)NC1CCCCCC1` is higher in inhibition: 45.6% for the first, 62.6% for the second.

Going from `O=C(NCCC1=CCCCC1)c1ccc(Cl)c(S(=O)(=O)N2CCOCC2)c1` to `CC(C)(C)c1ccc(C(=O)N2CCC(C(=O)NCCC3=CCCCC3)CC2)cc1`, the inhibition falls from 68.1% to 38%.

Compared with `Cc1ccccc1OCCCC(=O)Nc1ccc(Br)cc1`, `Cc1ccccc1CSCCNC(=O)CCSc1ccccc1` is lower in inhibition: 69.8% for the first, 44.2% for the second.

Going from `O=C(Nc1ccc(Cl)cc1)N1CCC(c2nc(-c3ccccc3Cl)no2)CC1` to `CC1CCCN(S(=O)(=O)c2ccc(C(=O)Nc3nnc(-c4ccccc4Cl)o3)cc2)C1` (centres undefined), the inhibition falls from 62.8% to 58%.

Compared with `CC1CCCC(NC(=O)Nc2cccs2)C1C` (centres undefined), `CC(Cc1cccs1)NC(=O)Nc1ccc(Cl)c(Cl)c1` (centres undefined) is higher in inhibition: 49.2% for the first, 65.5% for the second.

First: CCCCNC(=O)CSc1nc2ccc(NC(=O)CSc3nnc(COc4ccccc4C)n3C)cc2s1
Second: CCC(C)NC(=O)Nc1ccc2c(c1)N(C)C(=O)c1ccccc1S2 (centres undefined)
The inhibition of the first is lower: 58.5% for the first, 59.7% for the second.

Compared with `O=C(Nc1ccc(Cl)c(C(F)(F)F)c1)C1CCCN(S(=O)(=O)c2cnc[nH]2)C1` (centres undefined), `CCOc1ccc(NC(=O)c2ccc(F)c(S(=O)(=O)N3CCN(c4ccccn4)CC3)c2)cc1` is lower in inhibition: 72.5% for the first, 64.3% for the second.

Compared with `O=C(N/N=C\c1ccc(Cl)s1)c1cccs1`, `CCC(C)c1ccc(NC(=O)c2cccs2)cc1` (centres undefined) is lower in inhibition: 74% for the first, 68% for the second.

Compared with `CC(=O)N1CCN(c2ccc(NC(=O)COc3ccc(Cl)cc3Cl)cc2)CC1`, `O=C(CSCc1ccc(Cl)cc1)N/N=C/c1ccc(Cl)cc1Cl` is higher in inhibition: 38.5% for the first, 55.6% for the second.

Compared with `COc1ccc(CCNC(=O)c2ccc3c(c2)NC(=O)C(N2CCOCC2)S3)cc1OC` (centres undefined), `Cc1cccc(NC(=O)Nc2cccc(Oc3c(F)c(F)c(F)c(F)c3F)c2)c1` is lower in inhibition: 49.2% for the first, 47.7% for the second.

Compared with `NS(=O)(=O)c1ccc(CNC(=O)/C=C/c2c(Cl)cccc2Cl)cc1`, `CCN(CCCNC(=O)CCCCn1c(=O)[nH]c2ccccc2c1=O)c1ccccc1` is lower in inhibition: 51.6% for the first, 38.1% for the second.

In the case of `Cc1oc(-c2ccccc2F)nc1CN1CCC(C(=O)NC2CCCCCCC2)CC1`, the inhibition is reported as 63.1%.
